These results are taken from the OligoGym collection.
Also: reference of the scale not given here.

One test deals with ZFP62. As to the kind of experiment: pooled miR-30 sensor sort-seq; sequence = guide strand. As to conditions: shRNA.
Turning to TTGAGTGTGAGATGTAGGCTTT, the sensor-assay potency score (higher = more potent) is -0.179.
Regarding TTTTATGTTGAACAAGGCGGGA, the sensor-assay potency score (higher = more potent) was -0.995.
As to TAATTTCTTAACAGCATTGGTT, the sensor-assay potency score (higher = more potent) was -0.651.
With TAGAGCGTGAGATATAGGCTTT, the sensor-assay potency score (higher = more potent) was -0.26.
On the same count and under the same terms, in the case of TTATATTTGAAGGATTTCCCAC it was -0.915; in that of TATGTAATTTCTTAACAGCATT, -1.56.
For TTTTCTGCTGTAGACTAGGGTA, the sensor-assay potency score (higher = more potent) is -0.796.
With TTTCTCTCTAGTGTGGACCCTT, the sensor-assay potency score (higher = more potent) was -0.0465.
As for TTTGCCACAGACATCACACTTG, the sensor-assay potency score (higher = more potent) stood at 0.373.

A further test deals with ZFR2. The description is as above. The conditions noted are these: shRNA.
As to TGTCGCAGTAGTGAAGCTGGAG, the sensor-assay potency score (higher = more potent) is -0.148.
On the same count and under the same terms, in the case of TTCGTCGCTGAACACCTCCTCC it was -0.823.
Still for that read-out and setting: in the case of TATGGTGACCTGCATCCTGGGC it was -0.904; in that of TTAAGGTCGTTGAAACTGCACT, -0.864.
Still for that read-out and setting: next, TGCAGCTTGAAGACCTTCTGGT: 0.0557; TTTCTTCCGGTACTGCAGCCGG: -0.948; TAGTGAAGCTGGAGCTGCCTGG: -0.835.
Regarding TTGGGTCTCGGCAGCTTGCTGG, the sensor-assay potency score (higher = more potent) is -0.733.
The same measure, in the same setting: in the case of TAGCTTGGTGCCGTGTAGGCGG it was -0.795; in that of TCATCCTCGGTCACCATCTGGA, -0.791; in that of TCCGTAGCTGTAACTGTCCTGG, -0.711.
On the same count and under the same terms, in the case of TCTGTCTGGTCTCTCTCGCAGG it was -0.775.

In another test the target is ZFR. Described as above. The conditions noted are these: shRNA.
For TTGTGTAGGAGACATAAGCAGG, the sensor-assay potency score (higher = more potent) is -0.979.
The same measure, in the same setting: next, TAGAACTTTGTGTATCTGGCGG: -0.255; TTTTTCATTACATCACTGCTAG: 0.0706.
The same measure, in the same setting: in the case of TTATATTGAAGTCTGTGTCTTC it was 0.707; in that of TTTCTCTACTAGTAACTCCATA, -1.22; in that of TATAACCATAGTCAGTTGCTGT, -0.854.
Still for that read-out and setting: in the case of TAGTTTTGTGTAGTAGCTGGGG it was 0.0406; in that of TCTTCTTCTCGTCTTCGCCAGT, -1.15; in that of TTGTGTGTAACTTAACCACTTT, -0.519.
Sequence TTACATATGAGTATGAATCCTG showed a sensor-assay potency score (higher = more potent) of 0.475.
Same read-out and setting: in the case of TATAACAGCAAGCTGTTTGGGT it was 0.358; in that of TTGACATTTCTATCTCCTCGGA, -0.27.

Another test addresses ZHX1. Described as above. The conditions noted are these: shRNA.
Sequence TTAAACTGAACATTTCTTCTAC gave a sensor-assay potency score (higher = more potent) of 0.706.
Still for that read-out and setting: next, TAGACATACAGTATTAAACTGG: -0.456; TTATGATGAACTGCAATCCGTT: -0.993; TAAGTATACATTTACTACGTGA: -0.517.
The same measure, in the same setting: in the case of TTGCTCATTAAGAAACTTGTGC it was -0.28; in that of TTTTTTTACATATCTTGCCTGT, -0.102.
Same read-out and setting: in the case of TAAATTAGTATGAACTTTCAGT it was -0.00447.
